In PubChem BioAssay AID1578 (Sanford-Burnham Center for Chemical Genomics, 2009):
Hit rate of the full screen: of about 290,000 compounds, about 3,000 (1%) were called active. This excerpt belongs to a sample that is enriched for actives. A number with no mark means an inactive call. No stated cut-off is given here; in the data, active means inhibition mostly above about 36% (no sharp cut-off); inactive means mostly below about 34%.

assay: NOD1 signaling inhibitors, primary screen, cell-based, luminescence, uHTS (AID 1578); settings: NOD1-driven NF-kB luciferase reporter cells, at 4 µM, hits give high values;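 further: HEK-293T reporter cells stimulated with the NOD1 agonist gamma-tri-DAP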

Row | Structure (SMILES) | inhibition
1 | COC(=O)c1cc(C(=O)c2ccccc2)n2c(=O)/c(=C\N(C)C)sc12 | -11.3%
2 | COC(=O)CCCCC1SCC2NC(=O)NC21O (centres undefined) | -2.5%
3 | CC(C)(C)c1ccc(NC(=O)N2CCCN(c3ccc([N+](=O)[O-])cn3)CC2)cc1 | 0.9%
4 | O=C(NNC(=O)c1ccccn1)c1cccc([N+](=O)[O-])c1 | -43.1%
5 | O=C(NCCNC(=O)c1ccccc1F)c1ccccn1 | -8.2%
6 | COc1ccc(CNC(=O)/C=C/c2ccc(OCCCF)cc2)cc1 | -6.2%
7 | CCCN(CCC)c1ncnc2c1cnn2-c1ccc(OC)cc1 | -46.4%
8 | CCC(=O)N1CCc2cc(S(=O)(=O)NCCC(=O)N3CCN(c4ccccc4)CC3)ccc21 | -26.5%
9 | c1cc2c(cc1C1=NNC(=NC3CC3)SC1)OCCO2 | 96.6% (active)
10 | CCc1ccc(C2c3[nH]c4ccccc4c3CCN2C(=O)c2cc(C)nn2C)cc1 (centres undefined) | -25.9%
11 | O=C1[C@H]2[C@@H](c3ccc(F)cc3)N3C(=O)N(c4cccc(Br)c4)C(=O)[C@@]3(Cc3ccc(Cl)cc3)[C@H]2C(=O)N1C1CCCCC1 | -14.3%
12 | Cc1ccc(CNC(=O)C2CCCN(S(=O)(=O)c3c(C)[nH]c(=O)[nH]c3=O)C2)cc1 (centres undefined) | -3.9%
13 | CSc1ccc(C(=O)C2CCCN(C(=O)CN3CCOC3=O)C2)cc1 (centres undefined) | -29.8%
14 | COc1ccc(CCn2c(C)c(C(C)=O)c(C(C)=O)c2C)cc1OC | -23.3%
15 | CN1CCN(CC(=O)N2c3ccccc3C(=O)Nc3cccnc32)CC1 | -42.1%
16 | COc1cc(C2C(C#N)=C(N)N(c3cccnc3)C3=C2C(=O)CC(C)(C)C3)ccc1O (centres undefined) | 9.6%
17 | COc1ccc(S(=O)(=O)NNC(=O)C2CC(c3cccnc3)=NO2)cc1 (centres undefined) | -24.9%
18 | Cc1nn(-c2ccccc2)c(=S)n1-c1ccccc1 | -7%
19 | CCCS(=O)(=O)Nc1cc(C(F)(F)F)ccc1OCCOC | -0.9%
20 | COc1ccc(C)cc1N=Nc1ccc(O)c2ncccc12 | -31.6%
21 | COc1ccc(CN(CC(=O)NCc2ccco2)C(=O)CCC(=O)Nc2ccccn2)cc1 | -20.6%
22 | COc1ccccc1N1CCN(CC(O)c2ccc3cc[nH]c3c2)CC1 (centres undefined) | -10.9%
23 | COc1cccc2cc(C(=O)NC(C)C3CCCO3)c(=O)oc12 (centres undefined) | -27.3%
24 | N#Cc1ccc(N2CCCC2C(=O)O)c([N+](=O)[O-])c1 (centres undefined) | 6.2%
25 | COc1ccc(C2(c3ccc(OC)cc3)NC(=O)N(CC(=O)Nc3ccccc3C(F)(F)F)C2=O)cc1 | -18.1%

Row | Structure (SMILES) | inhibition
26 | O=C(O)c1ccc(N/N=C/c2ccc3c(c2)OCO3)cc1 | 80.4% (active)
27 | COc1ccc(C(=O)NCCCc2nc3ccccc3n2Cc2ccccc2C)cc1OC | -9.4%
28 | COc1cccc(CNCc2ccc(OC)cc2OC)c1 | 3.1%
29 | COc1cc(C(=O)Nc2scc(-c3ccccc3)c2C(=O)O)cc(OC)c1OC | -21.1%
30 | CC(CC(=O)O)CC(=O)Nc1cc([N+](=O)[O-])ccc1O (centres undefined) | -14.6%
31 | O=C(Nc1nc2ccccc2[nH]1)c1ccccc1O | 1.5%
32 | CN(C)S(=O)(=O)c1cccc(NC(=S)N/N=C/c2ccc(O)c(O)c2O)c1 | 56.3% (active)
33 | CC1CC(NC(=O)c2cnc3n(c2=O)CCS3)CC(C)(C)C1 (centres undefined) | -9%
34 | CCOc1ccc2nc(NC(=O)CSc3nc4cccnc4n3C)sc2c1 | -1%
35 | COc1cccc(CC(=O)n2nc(N)c3cc4ccc(OC)cc4nc32)c1 | 3.9%
36 | Cc1ccc(C(=O)OCC(=O)c2c(N)n(C)c(=O)n(C)c2=O)cc1S(=O)(=O)N1CCCCC1 | -7.4%
37 | Clc1ccc(-n2ncc3c(N4CCCC4)ncnc32)cc1 | 39.9%
38 | Cc1c(CBr)[n+](=O)c2c(n1[O-])C(Br)CCC2Br (centres undefined) | -9.7%
39 | COc1ccc(N2CC(C(=O)N3CCN(C)CC3)CC2=O)cc1 (centres undefined) | 3.9%
40 | O=C(N/N=C/c1cn(-c2cccs2)nc1-c1ccccc1)c1ccccc1Br | -30.5%
41 | CCOc1cccc(/C=N/NC(=S)Nc2ccccc2[N+](=O)[O-])c1O | 34.3%
42 | CS(=O)(=O)N(Cc1ccc(Cl)cc1)c1ccc(C(=O)NCCC2=CCCCC2)cc1 | 9.1%
43 | ON1C(c2ccc(Cl)cc2Cl)N(O)[C@H]2CCCC[C@H]21 (some centres undefined) | -8.4%
44 | Cc1ccc2c(Cl)c(C(=O)Nc3cc(C)on3)sc2c1 | -79.3%
45 | O=C1N(c2ccccc2)C[C@@H]2C[C@@H](c3cc4ccccc4o3)N3CCC[C@@]123 | 98% (active)
46 | COc1ccc(C(=O)N2CCN(c3nc4ccccc4o3)CC2)cc1OC | 19.2%
47 | O=S(=O)(Nc1ccc(N=Nc2ccc(O)c3ccccc23)cc1)c1ccccc1 | 13%
48 | O=C(CSCc1cnn(-c2ccccc2)c1-n1cccc1)NCc1ccccn1 | -18.4%
49 | COc1ccc(-c2nc(C)ncc2-c2ccc(Cl)cc2)c(O)c1 | 5.6%
50 | CCCCNC(=S)N(C)/N=C/c1c(F)cccc1F | -5.6%

Row | Structure (SMILES) | inhibition
51 | COCCNC(=S)NNC(=O)CSCc1ccc(Cl)cc1Cl | -40.2%
52 | CC1=CC(C)(C)N(C(=O)CN2C(=O)c3ccccc3C2=O)c2ccc(C)cc21 | 33.2% (active)
53 | Cc1oc(-c2ccccc2Cl)nc1CSCC(=O)O | -4.9%
54 | CCOC(=O)CN1C(=O)S/C(=C/c2ccc(O)c([N+](=O)[O-])c2)C1=O | -4.5%
55 | CCOC(=O)c1[nH]c2ccccc2c1NC(C)=O | 2.4%
56 | CCc1ccc(C(=O)c2cncc(Br)c2)cc1 | -3.9%
57 | Cc1ccc(S(=O)(=O)N2Cc3ccccc3CC2C(=O)Nn2cnnc2)cc1 (centres undefined) | -8.2%
58 | COCCn1c(C)cc(C2=NNC(=Nc3ccccc3F)SC2)c1C | 65.1% (active)
59 | COC(=O)C1=C(Cn2cnc3ccccc32)NC(=O)NC1c1cc(C)ccc1C (centres undefined) | 14.7%
60 | C=C(C(=O)O)C1CCC2(C)CCCC(C)(O)C2C1 (centres undefined) | -0.6%
61 | CCSc1nc2ccccc2n1CCOc1ccccc1 | -22.7%
62 | COc1ccc(C2c3c(-c4ccccc4O)n[nH]c3C(=O)N2Cc2ccco2)cc1 (centres undefined) | -5.9%
63 | COc1cc(NC(=O)CN2C(=O)CN(C)C2=O)c(C)cc1[N+](=O)[O-] | -27.7%
64 | COc1ccc(S(=O)(=O)NN(C)c2nc(C(F)(F)F)nc3ccccc23)cc1 | -27.6%
65 | CC(=O)NC1(c2ccccc2)CCN(c2nc(C)cc(C)n2)CC1 | -0.9%
66 | CCc1ccc(CN2CCC(C(=O)Nc3ccc(Oc4ccccc4)nc3)CC2)o1 | 32.5%
67 | Cc1oc(-c2ccccc2Cl)nc1CSc1nc2c(c(=O)[nH]1)CCC2 | 34%
68 | CCOc1ccc(CN(C)c2nc(-c3cccnc3)nc3ccccc23)cc1OC | 55.2% (active)
69 | COc1cc(C(=O)N/N=C/c2ccc3c(c2)c2ccccc2n3C)ccc1O | 32.9%
70 | COc1ccc(-c2nnc(SCC(=O)N3c4ccccc4Sc4ccccc43)o2)cc1 | -16.3%
71 | Cc1ccc(-c2nc(CS(=O)CC(=O)NC(C)CCc3ccccc3)c(C)o2)cc1 (centres undefined) | 41.4% (active)
72 | Cc1[nH]c(=S)c(C#N)c(-c2ccco2)c1C(=O)N(C)C | -29.8%
73 | COc1ccc(CCN2C(=NC(=O)C(C)C)SC3CS(=O)(=O)CC32)cc1OC (centres undefined) | -10.6%
74 | c1csc(-c2ccc(N3CCOCC3)nn2)c1 | -11.8%
75 | COc1ccc(O)c(/C=C2/SC(=S)N(Cc3ccccc3)C2=O)c1 | -3.5%

Row | Structure (SMILES) | inhibition
76 | O=C(Nc1ccccc1)c1ccc(CN2CCc3ccccc3C2)cc1 | 37.2%
77 | Cc1ccc(CSc2nn3c(=O)c(C)nnc3s2)cc1 | -32.1%
78 | Cc1c(CCOC(=O)c2cccc([N+](=O)[O-])c2)sc[n+]1CC(=O)c1ccccc1 | -44.5%
79 | Cn1nnnc1SCC(=O)Nc1nc(-c2ccc(F)c(F)c2)cs1 | -20.9%
80 | Cc1cc(NC(=O)C(C)SCC(=O)N(C)CC(=O)Nc2ccc(Br)cc2C)no1 (centres undefined) | -22.8%
81 | Cn1ncc(Cl)c1C(=O)Nc1sc2c(c1C(N)=O)CCC2 | -24.6%
82 | N#Cc1c(Nc2ccccc2)sc(C(=O)c2ccc(F)cc2)c1N | 5.2%
83 | CCCCN(C(=O)/C=C/c1ccc(OCC(C)C)c(OCC)c1)c1c(N)n(CCC)c(=O)[nH]c1=O | -20.9%
84 | Cc1cccc(NC(=O)c2cccc(NC(=O)c3ccccc3)c2)n1 | -35.6%
85 | C=CCn1c(COc2ccccc2)nnc1SCC(=O)N/N=C/c1cc(Cl)ccc1O | 39.9% (active)
86 | COc1ccc(CN2CCCC(C(=O)c3ccc(Cl)cc3)C2)cc1Cn1cccn1 (centres undefined) | -12.4%
87 | COC(=O)Cc1ccc(NC(=S)NCc2ccccc2OC)cc1 | -14.6%
88 | C/C(=N\NC(=O)c1ccccc1O)c1ccc(Br)s1 | 8.3%
89 | COc1ccc2c(c1)C(=O)C(=O)N2CC1COc2ccccc2O1 (centres undefined) | -10%
90 | CCCCn1c2c(c(=N)c3ccccc31)CCC2 | -6.7%
91 | CCc1ccc(CNC(=O)c2ccc(NC(=O)C3=CSCCO3)cc2)cc1 | -44.5%
92 | CCOC(=O)c1[nH]cnc1C(=O)Nc1ccc([N+](=O)[O-])cc1 | -7.2%
93 | CNC(=S)N/N=C/c1cc(C)ccc1C | -38.3%
94 | CCOC(=O)c1c(C)oc2c1c(C=NCCO)c(O)c1ccccc12 | -37.2%
95 | CC(=O)NC(C)c1ccc(Cl)c(Cl)c1 (centres undefined) | -19.4%
96 | O=[N+]([O-])c1ccc(S(=O)(=O)c2ccccc2)nc1 | 29%
97 | Cc1nn(-c2ccccc2)c(=O)c2ccccc12 | -47.4%
98 | CSc1nnc2c3cc(F)ccc3n(Cc3ccccc3)c2n1 | -1.5%
99 | CN1C(CC(=O)Nc2ccc(Br)cc2)c2ccccc2CC1(C)C (centres undefined) | 92.6% (active)
